Experimental data as given in the supplement of paper PMC10338343.
± gives the standard deviation. Over roughly 3,700 sequences, “pre-steady-state target cleavage rate” has its median near 0.02; the highest 2% begin near 0.23. For the sample, the highest values were picked, then their nearest neighbours and some sequences at random.

Test system: MILI (PIWIL2) piRISC loaded with Kctd7 piRNA (26 nt)
Assay: pre-steady-state target cleavage rate (min^-1); MIWI and MILI are mouse PIWI proteins and EfPiwi is from a freshwater sponge; tags in brackets are library labels; higher = faster piRNA-guided slicing of the target
Conditions: guide: Kctd7 piRNA 5'p-UGUUAAUCUCUCAGAGAAGGUGACAG; auxiliary factor: 500 nM mouse GTSF1
Description: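 Cleave-'n-Seq: a library of target RNAs (target site embedded in constant flanks, ACAGCATTCCGCGTTAGTGATATCCG... 5' flank; DNA-blocked outside the site) at 0.1 nM was incubated with 1 nM active mouse MILI or MIWI piRISC (synthetic 5'-monophosphorylated piRNA guide) with or without 500 nM mouse GTSF1 at 33 °C for 1 min to 16 h. Uncleaved targets were sequenced and normalised to non-target controls, and the pooled three trials were fitted to a burst-and-steady-state model to give the pre-steady-state cleavage rate (min^-1; k3 is constrained to at most 1e-4). Sequence is the target site only; target names encode pairing extent (gX:gY) and contiguous / 1-mismatch / 2-mismatch / bulge geometry. Fits with R² ≤ 0 are excluded.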

Row | Sequence | pre-steady-state target cleavage rate
1 | UAGUCUGUCACCUUCUCUGAGAGAUUUAACA | 0.245 ± 0.023
2 | UAGUGACAGACGUUCUCUCAGAGAUUAACA | 0.0137 ± 0.0054
3 | UAGUGUGUCACCCUUCUCUGAGAGAUUAACA | 0.104 ± 0.016
4 | UAGUGACUCACCUUGCUCUGAGAGAUUAACA | 0.048 ± 0.016
5 | UAGUGUGUCACCUUCUCUGAGAGAUUACCA | 0.197 ± 0.037
6 | UAGUGACACAGCUUCUCUGAGAGAUAAACA | 0.0211 ± 0.0068
7 | UAGUGACUCACCUUCUCUGAGAGUUUAACA | 0.118 ± 0.028
8 | UAGUGAGUCACCUUCUCUGAGAGAAAAACA | 0.0915 ± 0.023
9 | UAGUGAGUCACCUUCUCUGAGAGAUUAAUCA | 0.292 ± 0.053
10 | UAGUGUGUCACCUUCCCUGAGAGAUUAACA | 0.301 ± 0.056
11 | UAGUGUGUCACCUUCUCUGAGAGUUUAACA | 0.316 ± 0.078
12 | UAGUCUGUCCACCUUCUCUGAGAGAUUAACA | 0.15 ± 0.018
13 | UAGUGUGUCACCUUCUCUGAGAGAUUGAACA | 0.0931 ± 0.017
14 | UAGUGACUCACCUUCUCUGAGAGAUUAAACA | 0.251 ± 0.035
15 | UAGUCUGUCACCUUCUCCGAGAGAUUAACA | 0.21 ± 0.038
16 | UAGUGUCUCACCUUCUCUGAGAGAUUAUGA | 0.0163 ± 0.0063
17 | UAGUGACACACCUUCUCUCUGAGAUUAACA | 0.00653 ± 0.0037
18 | UAGUCUGUCACCUUCUCUGAGAGUUUAACA | 0.238 ± 0.04
19 | UAGUGAGUCACCUUCCCUGAGAGAUUAACA | 0.394 ± 0.074
20 | UAGUGAGUCACCUUCUCUGAGAGAUUAACG [g2:g24:cont:t1G] | 0.284 ± 0.021
21 | UAGUGUGUCACCUUCUCUGAGAGUAUAACA | 0.181 ± 0.072
22 | UAGUGAGACACCUUCUCUGAGAGAUUAACA | 0.185 ± 0.011
23 | UAGUGAGUCAGCUUCUCUGAGAGAUUUACA | 0.1 ± 0.018
24 | UAGUGACAGUGCUUCUCUGAGAGAAUUAACA | 0.0127 ± 0.0041
25 | UAGUCUGUCACCUUCUCUCAGAGAUUAACA | 0.064 ± 0.0081

Row | Sequence | pre-steady-state target cleavage rate
26 | UAGUGUGCUCACCUUCUCUGAGAGAUUAACA | 0.205 ± 0.013
27 | UAGUCUGUCACCUUCUCUGAGAGAUAACA | 0.0928 ± 0.025
28 | UAGUCUCUCACCUUCUCUGAGUGAUUAACA | 0.00476 ± 0.0037
29 | UAGUCUCUCACCUUCUCUGAGAGAUAAACA | 0.0206 ± 0.0076
30 | UAGUGUGUCACCUUCUCUGAGAGAUUAACCA | 0.236 ± 0.021
31 | UAGUCAGUCACCUUCUCUGAGAGUUUAACA | 0.261 ± 0.041
32 | UAGUGACUCACCUUCUCUGAGAGAUUUUCA | 0.0728 ± 0.019
33 | UAGUGACAGUGCUUCUCCGAGAGAUUAACA | 0.0082 ± 0.0034
34 | UAGUGAGUCACCUUCUCUGAGAGUUUAUCA | 0.132 ± 0.049
35 | UAGUGACUCACCUUCUCUGAGAGAUUAUACA | 0.114 ± 0.021
36 | UAGUGAGUCACCUUCUCUGAGAGAUAAAGA | 0.00919 ± 0.0072
37 | UAGUGUCAGACCUUCUCUGAGAGAUUAACA | 0.108 ± 0.012
38 | UAGUGUGUCACCUUUCUGAGAGAUUAACA | 0.0596 ± 0.013
39 | UAGUGAGUCACCUUCUCAGAGAGAUUAACA | 0.173 ± 0.022
40 | UAGUGAGUCACCUUCUCUGAGAGAUUAACC [g2:g24:cont:t1C] | 0.192 ± 0.018
41 | UAGUGUGUCACCUUCUCUGAGAGAUUAACC [g2:g25:cont:t1C] | 0.202 ± 0.014
42 | UAGUGAGUCACCUUCUCUGAGAGUAUUAACA | 0.158 ± 0.019
43 | UAGUGACUCACCUUCUCUGAGAGAUUAUGA | 0.0729 ± 0.012
44 | UAGUGACACACCUUCUCUGAGAGAUUAACA [g2:g22:cont:t1A] | 0.178 ± 0.01
45 | UAGUGUGUCACCUUCUCUGAGAGAUAUUCA | 0.143 ± 0.047
46 | UAGUCAGUCACCAUCUCUGAGAGAUUAACA | 0.171 ± 0.0086
47 | UAGUGAGUACACCUUCUCUGAGAGAUUAACA | 0.237 ± 0.019
48 | UAGUGACAGACCUUAUCUGAGAGAUUAACA | 0.0894 ± 0.017
49 | UAGUGUGUCACCUUCUCUGUGAGUUUAACA | 0.0386 ± 0.0085
50 | UAGUCUGUGACGUUCUCUGAGAGAUUAACA | 0.147 ± 0.01

Row | Sequence | pre-steady-state target cleavage rate
51 | UAGUGAGUCACCUUCUCUGAGAGAUAAACA | 0.249 ± 0.052
52 | UAGUGAGUCAGCUACUCUGAGAGAUUAACA | 0.135 ± 0.01
53 | UAGUCUGUCACCUUGCUCUGAGAGAUUAACA | 0.299 ± 0.059
54 | UAGUGUGUCACCUUCUCUGAGAGAUUAAUA | 0.236 ± 0.037
55 | UAGUGACAGACCUUCUCUGAGAGGUUAACA | 0.221 ± 0.058
56 | UAGUGUGACACCAUCUCUGAGAGAUUAACA | 0.137 ± 0.011
57 | UAGUGUGUCACCUUCUCUGAGAGAGUAACA | 0.287 ± 0.056
58 | UAGUGACACAGGUUCUCUGAGAGAUUAACA | 0.0267 ± 0.0054
59 | UAGUGUGUCACCUUCUCUGAGAGAUUCACA | 0.239 ± 0.049
60 | UAGUCUGUCACCUUCUCUGAGAGAUUAACG [g2:g26:cont:t1G] | 0.196 ± 0.011
61 | UAGUGAGUCACCUGCUCUGAGAGAUUAACA | 0.169 ± 0.018
62 | UAGUGUGUCACCUACUCUGAGACAUUAACA | 0.0742 ± 0.019
63 | UAGUGAGUCACCUUCUCUGAGAAAUUAACA | 0.132 ± 0.027
64 | UAGUGACAGUGGAAGUCUGAGAGUUAAACA | < 0.0001
65 | UAGUGACAGACCUCUCUCUGAGAGAUUAACA | 0.0375 ± 0.0076
66 | UAGUCUGUCACCUUCUCUGAGAGAUUAAUCA | 0.258 ± 0.041
67 | UAGUCUGUCACCUUCUCUGAGAGAUUUUGA | 0.0133 ± 0.0061
68 | UAGUGAGUCACCUUCUCUGAGAGAUUAACCA | 0.219 ± 0.017
69 | UAGUGACAGACCUUCUCUGAGACGAUUAACA | 0.0176 ± 0.0081
70 | UAGUGAGUCUCCUUCACUGAGAGAUUAACA | 0.166 ± 0.016
71 | UAGUGUGUCACCUUCUCUGAGAGAUUUACA | 0.266 ± 0.047
72 | UAGUGUGUCACCUUCGUCUGAGAGAUUAACA | 0.088 ± 0.012
73 | UAGUGUGUCACCUUUUCUGAGAGAUUAACA | 0.249 ± 0.02
74 | UAGUCUGUCACCUUCUCUGAGAGAUCUAACA | 0.258 ± 0.054
